High-throughput results from PubChem BioAssay.
Rows were chosen to be rich in hits. Some 20% of all compounds tested hit in one or more screens of this group.
Pf growth 96h: inhibits malaria parasite growth, 96 h; P. falciparum luciferase reporter growth, 96 h; Potency, µM (top dose mostly 28.7 µM), inactives show top-dose activity change, negative = inhibition, most hits filed as inhibitors; 320,000 compounds, 6.9% hits; AID 504834; also: potency is read from the fitted curve at half-maximal effect; % is scaled to controls: 0 for no effect and ±100 for the full control effect
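P. falciparum expressing integrated firefly luciferase grown in erythrocytes (2% hematocrit, 0.05% parasitemia final) with compounds for 96 hours at 37 C, 5% CO2. Growth inhibition read as loss of luminescence after adding luciferase detection reagent.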
Pf growth 48h: inhibits P. falciparum growth in the first generation, 48 h. P. falciparum luciferase growth in erythrocytes, 48 h. Potency, µM (highest dose often 28.7 µM), without a hit: at the highest dose activity change, negative = inhibition, most hits filed as inhibitors. 310,000 compounds, 5.9% hits. AID 504832; also: potency is read from the fitted curve at half-maximal effect; % is scaled to controls: 0 for no effect and ±100 for the full control effect
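Parasite viability was followed by luminescence of a genomically integrated firefly luciferase. Cultures held 0.1% parasitemia at 2% hematocrit (final), incubated under 5% CO2 at 37 C.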
Cycloheximide cs: affects cycloheximide protein synthesis inhibition readout, counter-screen; cell reporter, cycloheximide protein synthesis inhibition counterscreen; max response, %; 300,000 compounds, 12% hits; in the data active = max response mostly above about 13%, no sharp cut-off; inactive = mostly below about 14%; also: read at 38.3 µM for the half of the compounds with a filed dose; 0% is about no effect
HCMV inh: human cytomegalovirus inhibition | HFF cells, HCMV-luciferase reporter, 72 h; stronger effect = lower value | activity change, negative = inhibition, % at 57.5 µM | 410,000 compounds, 4.5% hits | AID 1259415; in the data active = activity change below about -60%; inconclusive = no clear call, values can overlap the other calls; inactive = above about -39%; also: % is scaled to controls: 0 for no effect and ±100 for the full control effect
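Inhibition of viral replication was scored as loss of reporter luminescence in HFFs infected with HCMV-luciferase (MOI 1 PFU/cell) for 72 h; compounds tested at 2 doses, normalized to buffer and Salinomycin controls.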
Shiga toxin inh: Shiga toxin inhibition; Vero cells, Shiga toxin protein synthesis inhibition reporter; inhibition, % at 38.7 µM; 290,000 compounds, 9.2% hits; in the data active = inhibition mostly above about 28%, no sharp cut-off; inactive = mostly below about 43%; also: 0% is about no effect
Numbers without * were called inactive. Unless noted, calls follow the shape of the dose curve; as a rule, active = well fitted inhibition curve with a large enough effect; inconclusive = small, poorly fitted or top-dose-only effect, or another doubt; inactive = no such curve, though single readings can be large or run the other way.

What do the screens show for `Cc1ccc2c(c1)-c1c(ssc1=S)C(C)(C)N2C(=O)CSc1nncn1C`?
Pf growth 96h: 5.1%; Pf growth 48h: inconclusive; Cycloheximide cs: -1.6; HCMV inh: -2.6; Shiga toxin inh: -20.3

What do the screens show for `Cc1ccc(-c2nc3ccccn3c2Nc2ccc3c(c2)OCCO3)o1`?
HCMV inh: 29.9

What do the screens show for `COc1ccc(C2=NO[C@H]3C[C@](C(=O)NC(C)C)(S(=O)(=O)c4ccccc4)C[C@@H]23)cc1`?
Pf growth 96h: 7.7%; Pf growth 48h: 32.2%; Cycloheximide cs: -1.5; Shiga toxin inh: 4.2

Results for CCOC(=O)c1ccccc1C(=O)OCC ?
Pf growth 96h: -12.9%; Pf growth 48h: -2.0%; HCMV inh: -31.2

How did COc1ccc(C2CC(c3ccccc3)=NN2C(=O)COC(=O)/C=C/c2ccc(O)c(OC)c2)cc1 (stereo not given) do in these assays?
Pf growth 96h: inconclusive; Pf growth 48h: 14.7µM*; Cycloheximide cs: 2.4; HCMV inh: 3.1; Shiga toxin inh: 19.1

How did COc1ccccc1NS(=O)(=O)c1cc(NC(=O)c2ccncc2)ccc1N1CCOCC1 do in these assays?
Pf growth 96h: 14.7µM*; Pf growth 48h: inconclusive; Cycloheximide cs: -3.1; HCMV inh: -30.3; Shiga toxin inh: 13.7

How did O=C(Cc1ccccc1F)NNC(=O)c1cccs1 do in these assays?
HCMV inh: 2.5

How did CC(C)N1CCc2c(sc(NC(=O)c3ccc(S(=O)(=O)N4CCOCC4)cc3)c2C#N)C1 do in these assays?
Pf growth 96h: inconclusive; Pf growth 48h: -12.9%; Cycloheximide cs: -1.6; Shiga toxin inh: 10.4

How did Cc1ccc(Cn2c(SCc3ccc(C(=O)NC4CCCC4)cc3)nc3ccncc32)cc1 do in these assays?
HCMV inh: -74.1*

How did CC(=O)Nc1ccc(NC(=O)C2CCN(c3cnccn3)CC2)cc1 do in these assays?
HCMV inh: -9.4

How did CN(C)C(CNc1ccc([N+](=O)[O-])cc1C#N)c1ccccc1 (stereo not given) do in these assays?
Pf growth 96h: 11.9%; Pf growth 48h: 1.9%; Cycloheximide cs: -6.0; HCMV inh: 0.9; Shiga toxin inh: -10.7

What do the screens show for `Cc1ccc(NC(=O)c2ccc3c(c2)nnn3C)cc1`?
Pf growth 96h: 93.0%; Pf growth 48h: 107.5%; Cycloheximide cs: 13.0; HCMV inh: -15.7; Shiga toxin inh: 34.5*

Results for Cc1c(Cl)cnc(NC(=O)COC(=O)c2cccc(S(=O)(=O)N3CCOCC3)c2)c1Cl ?
HCMV inh: -39.7

Results for Cc1ccc(S(=O)(=O)NCC(Nc2cccc(Cl)c2)c2ccccc2)cc1 (stereo not given) ?
HCMV inh: -103.1*

What do the screens show for `Cc1sc(=NC(=O)c2ccco2)n(C)c1-c1ccc(Cl)cc1`?
Pf growth 96h: 10.4µM*; Pf growth 48h: inconclusive; Cycloheximide cs: 3.2; HCMV inh: 21.1; Shiga toxin inh: 46.9

How did O=C(NC1CCCCC1)C(c1ccc(F)cc1)N(Cc1ccco1)C(=O)Cn1nnc2ccccc21 (stereo not given) do in these assays?
Pf growth 48h: -20.1%; Cycloheximide cs: -5.6; HCMV inh: 1.6; Shiga toxin inh: -14.9

What do the screens show for `Cc1cc(-c2ccccc2)cc(C)[n+]1Cc1ccccc1`?
Pf growth 96h: 0.37µM*; Pf growth 48h: 0.738µM*; HCMV inh: -92.6*

How did CCCCCN(C(=O)CCC(=O)OCc1ccccc1F)c1c(N)n(CCCC)c(=O)[nH]c1=O do in these assays?
Pf growth 96h: 40.3%; Pf growth 48h: inconclusive; HCMV inh: -24.3

How did Cc1ccc(-n2c(=O)c3oc4ccccc4c3n(CC(=O)Nc3ccccc3)c2=O)cc1C do in these assays?
HCMV inh: -66.5*

Results for COc1ccc(CCNC(=O)C2CCN(S(=O)(=O)c3ccc(NC(C)=O)cc3)CC2)cc1OC ?
Pf growth 96h: inconclusive; Pf growth 48h: inconclusive; Cycloheximide cs: -2.3; HCMV inh: 22.2; Shiga toxin inh: -5.4

Results for c1cc(OCCN2CC2)ccn1 ?
HCMV inh: -100.0*

What do the screens show for `C/C(=N\NC(=O)c1cc(C)[nH]n1)c1cccs1`?
Pf growth 96h: 48.5%; Pf growth 48h: inactive; Cycloheximide cs: 11.6; HCMV inh: 29.3; Shiga toxin inh: 58.9*

How did Cc1ccc(C)c(C(=O)COc2ccc(C)nc2[N+](=O)[O-])c1 do in these assays?
Pf growth 96h: inconclusive; Cycloheximide cs: -2.9; HCMV inh: 42.9; Shiga toxin inh: -7.7

Results for COc1ccc(C(c2nnnn2CC2CCCO2)N2CCN(c3ccccc3)CC2)cc1 (stereo not given) ?
Pf growth 96h: 34.1%; Pf growth 48h: inconclusive; Cycloheximide cs: -4.4; HCMV inh: -6.6; Shiga toxin inh: 1.5

What do the screens show for `Cn1c(=O)c2c(nc(CN3CCN(c4ccccc4)CC3)n2Cc2ccccc2Cl)n(C)c1=O`?
Pf growth 96h: inconclusive; Pf growth 48h: 6.57µM*; Cycloheximide cs: 2.6; HCMV inh: 29.5; Shiga toxin inh: 14.6

Results for CC(=O)c1cc(-c2ccc(F)cc2)n(CCC(=O)NCc2ccc(C)cc2)c1C ?
HCMV inh: 0.0

Results for Cc1ccc(/C=C2\SC(=O)N(CCC(=O)N3CCN(C)CC3)C2=O)cc1 ?
Pf growth 96h: inconclusive; Pf growth 48h: 25.9%; Cycloheximide cs: 26.8*; HCMV inh: -7.2; Shiga toxin inh: 45.0*

What do the screens show for `O=C(COc1ccc(F)cc1)NCC1CCCO1` (stereo not given)?
Pf growth 96h: 1.65µM*; Pf growth 48h: 29.3%; Cycloheximide cs: 17.5; HCMV inh: 9.8; Shiga toxin inh: -19.0

How did CCN1CCN(Cc2ccc(C)cc2)CC1 do in these assays?
Pf growth 96h: 5.22µM*; Pf growth 48h: 4.1%; Cycloheximide cs: -1.2; HCMV inh: 62.7; Shiga toxin inh: -9.7

What do the screens show for `COc1ccc(S(=O)(=O)Cc2ccc(C(=O)N3CCN(c4cc(Cl)ccc4C)CC3)o2)cc1`?
Pf growth 96h: 13.1µM*; Cycloheximide cs: -5.1; HCMV inh: 29.9; Shiga toxin inh: -18.7

Results for Cn1c(=O)c2c(SCC(=O)NCc3ccco3)nc(-c3cccc(F)c3)nc2n(C)c1=O ?
HCMV inh: 0.1

How did O=C1c2ccccc2C2(c3ccccc3)N1CCN2C(=O)C(Cl)(Cl)Cl (stereo not given) do in these assays?
Pf growth 96h: 0.828µM*; Cycloheximide cs: -5.4; HCMV inh: inconclusive; Shiga toxin inh: 30.1

Results for COC(=O)C1=C(C)N(Cc2cccc(C(F)(F)F)c2)C(=NCc2ccc3c(c2)OCO3)NC1c1ccc(F)cc1 (stereo not given) ?
HCMV inh: -85.3*
